Assay outcomes deposited in PubChem by National Center for Advancing Translational Sciences (NCATS).
SW480 rereplic: induces DNA re-replication in SW480 colon adenocarcinoma cells. SW480 DNA re-replication, Hoechst DNA content imaging, 48 h. hit rate 1.8% among 340,000. Potency, µM (series often up to 46.1 µM), inactives show at the highest dose re-replication activation, usual class: activators. AID 624297; further: potency means the concentration at half of the fitted maximal effect; % of control where 0% means no effect; nearly all actives have a fitted effect of over 55% in size
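Compounds, transferred as 23 nL by pin tool, were incubated with cells for 48 hr; DNA content per nucleus was then quantified by Hoechst staining and fluorescence plate imaging.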
IL1B secr inh: inflammasome signaling inhibition, IL-1 beta readout. THP-1 LPS/ATP IL-1B secretion, AlphaLISA, 16 h; stronger effect = lower value. activity change, % at 57.5 µM. hit rate 4.7% among 360,000. AID 743279; in the data active means activity change below about -50%; inconclusive means mostly about -30% to -49%; further: on the % scale 0 is the no-effect control and ±100 the full control effect
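THP-1 cells pretreated 1 hr with compounds (up to 57.5 uM final), then stimulated with LPS (250 ng/mL final) plus ATP (1.25 mM final); secreted IL-1B measured by AlphaLISA after 16 hr, decreased signal indicating inhibition.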
Giardia kill: Giardia lamblia killing; Giardia lamblia trophozoite viability; hit rate 0.15% among 340,000; AID 540267; activity change, % at 7.66 µM, hits read low; in the data active means activity change below about -80%; inconclusive means between about -30% and that limit;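 further: parasites exposed to compound for two days anaerobically before the ATP read; on the % scale 0 is the no-effect control and ±100 the full control effect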
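Trophozoite viability was measured as ATP-dependent luminescence, read 15-30 min after reagent addition. Before that, parasites at 100 cells/well were exposed to compounds for 48 h, anaerobically, at 37 deg C.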
Vif-APOBEC3F blk: inhibitors of Vif-A3F interaction; HeLa A3F-eYFP + Vif (tagged APOBEC3F with the HIV-1 protein that degrades it), YFP fluorescence increase; Potency, µM (series often up to 46.1 µM), inactives show at the highest dose activity, negative = active; hit rate 0.2% among 390,000; AID 602313; further: potency means the concentration at half of the fitted maximal effect; % of control where 0% means no effect; nearly all actives have a fitted effect of over 65% in size
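HeLa cells stably expressing Vif plus C-terminally eYFP-tagged A3F were seeded, incubated overnight at 37 deg C, dosed with compound, incubated overnight again at 37 deg C. Yellow fluorescence (Ex 488/Em 500-530) reported blocked Vif-mediated A3F-eYFP degradation.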
Vif-A3G inh: inhibitors of Vif-APOBEC3G interaction. HeLa A3G-eYFP + Vif (tagged APOBEC3G with the HIV-1 protein that degrades it), YFP fluorescence, overnight. Potency, µM (series often up to 46.1 µM), inactives show top-dose activity, negative = active, actives largely listed as inhibitors. hit rate 0.076% among 410,000; further: potency means the concentration at half of the fitted maximal effect; on the % scale 0 is the no-effect control and ±100 the full control effect; nearly all actives have a fitted effect of over 60% in size
Target sequence (Q9HC16 whole entry, looked up): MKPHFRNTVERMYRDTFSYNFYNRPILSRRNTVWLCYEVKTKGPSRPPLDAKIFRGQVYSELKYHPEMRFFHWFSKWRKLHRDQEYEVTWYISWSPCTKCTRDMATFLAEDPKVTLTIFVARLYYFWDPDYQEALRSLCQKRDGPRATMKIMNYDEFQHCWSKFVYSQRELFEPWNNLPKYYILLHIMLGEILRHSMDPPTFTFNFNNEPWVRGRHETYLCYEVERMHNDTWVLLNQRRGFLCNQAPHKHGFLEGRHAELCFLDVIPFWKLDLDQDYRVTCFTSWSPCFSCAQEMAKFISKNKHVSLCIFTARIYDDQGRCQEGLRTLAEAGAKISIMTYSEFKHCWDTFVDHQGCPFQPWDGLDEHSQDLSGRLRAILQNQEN
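HeLa cells stably expressing Vif and C-terminally eYFP-tagged A3G, seeded overnight at 37 deg C, then exposed to compound by pintool overnight at 37 deg C. Rise in yellow fluorescence (Ex 488/Em 500-530, Acumen) marks blocked Vif-driven A3G degradation.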
MCF10A rerep: inducers of DNA re-replication in MCF 10A breast cells. MCF 10A DNA re-replication, Hoechst nuclear intensity, 48 h. AID 624296. Potency, µM (top dose mostly 46.1 µM), for inactives: at the highest dose activity, positive = re-replication, most hits filed as activators. hit rate 2.9% among 350,000; further: potency means the concentration at half of the fitted maximal effect; % of control where 0% means no effect; nearly all actives have a fitted effect of over 50% in size
* hit, by the source's call; ? = inconclusive; . = no result shown; [ ] = another dose, or the depositor's remark. Compounds with a hit are over-represented: about 6.9% of the library has one in this group of screens. Unless noted, the call rests on the fitted dose curve; in most records, active means well fitted curve in the direction sought with a large enough effect; inconclusive means small, poorly fitted or top-dose-only effect, or another doubt; inactive means no such curve, though single readings can be large; an effect the other way counts as inactive or inconclusive.

SMILES | SW480 rereplic | IL1B secr inh | Giardia kill | Vif-APOBEC3F blk | Vif-A3G inh | MCF10A rerep
COc1ccc(CNC(=O)CN2C(=O)c3cccnc3Oc3ccc(C)cc32)cc1 | . | . | . | -8% | 1% | .
CN(C)S(=O)(=O)c1ccc(C(=O)NCCN2C(=O)S/C(=C\c3cccnc3)C2=O)cc1 | -8% | -10 | 28 | -3% | 1% | -6%
O=C(CCN1CCOCC1)c1ccc(Br)cc1 | ? | -91* | 2 | 6% | -26% | 9.2µM*
COc1cccc(C2C(C#N)=C(N)Oc3cc(N)ccc32)c1OC (stereo not given) | 1% | -5 | 12 | 0% | -5% | 7%
CC1(C)CC(N2CCCCC2)=CC(=[N+]2CCCCC2)C1 | -9% | -70* | -18 | -12% | 2% | 24%
COc1cccc(C(=O)NCc2ccc3[nH]c(C)cc3c2)c1 | -11% | -2 | -3 | 4% | 0% | ?
CCN(c1ccccc1)S(=O)(=O)c1ccc(OC)c(NC(=O)C2CCC2)c1 | ? | -5 | 21 | -17% | -20% | 18µM*
CN1CCN(C2Cc3ccccc3Sc3cc(C(F)(F)F)ccc32)CC1 (stereo not given) | ? | -98* | 4 | 0% | -11% | ?
CNC(=O)c1sc(N2N=C3/C(=C/c4ccccc4)CCCC3C2c2ccccc2)nc1C (stereo not given) | 7.1µM* | -12 | 13 | ? | -1% | ?
COc1ccc(S(=O)(=O)N/N=c2\oc3c(OC)cccc3cc2S(=O)(=O)c2ccc(C)cc2)cc1OC | ? | -54* | 11 | -15% | -14% | ?
COc1ccccc1CNCc1ccc2c(c1)OCO2 | . | -22 | . | -7% | -3% | .
O=C(N/N=C/c1ccc(Cl)c([N+](=O)[O-])c1)c1ccc2nc[nH]c2c1 | 14% | -96* | 2 | 3% | -8% | 29%
CCOC(=O)c1c(NC(=O)CC2Nc3ccccc3NC2=O)sc(C)c1C (stereo not given) | ? | -5 | 5 | ? | 0% | ?
CCn1c(=O)cc(SCC(=O)NCc2ccco2)c2ccccc21 | 21µM* | 15 | -22 | -10% | ? | 3.7µM*
Cc1cccc(NC(=O)CSc2nc3c(c(=O)[nH]2)CN(Cc2ccc4c(c2)OCO4)CC3)c1C | . | . | . | -4% | -7% | .
O=C(CSc1ccc(Cl)cc1)N1CCN(c2ccc(Cl)cc2[N+](=O)[O-])CC1 | 2% | ? | 11 | -1% | 4% | 18µM*
CCCCn1nc2cc(C(=O)NCc3cc(C(F)(F)F)cc(C(F)(F)F)c3)ccc2c1OC | -18%[9.22 µM] | -10 | 0 | 0% | -11% | -8%
Cc1ccc(Cl)c(NC(=O)CSc2cccc[n+]2[O-])c1Cl | -6% | -8 | -1 | 10% | 0% | 0%
CC1CCN(S(=O)(=O)c2ccc3nc(Nc4cccc(F)c4)ccc3c2)CC1 | . | . | . | ? | -13% | .
CCOC(=O)C1=C(C)NC(=O)NC1c1ccccc1Cl (stereo not given) | 0% | 20 | 7 | -4% | -7% | -6%
Cc1cccc(C)c1OCc1nc2c3cnn(-c4cccc(F)c4)c3ncn2n1 | . | . | . | -10% | -3% | .
COc1cc(NC(=O)COc2ccc(F)cc2)nc(OC)n1 | 21µM* | -1 | -6 | 0% | 0% | ?
O=C(N/N=C/c1ccco1)c1ccncc1 | -14% | 3 | -4 | -10% | 3% | -4%
Cc1cc(Cl)ccc1OCC(=O)NCc1ccncc1 | -3% | -1 | 4 | 3% | 0% | -8%
CC1(C)CC(=O)c2c(oc3c(Cl)cc(NS(=O)(=O)c4ccc(Cl)cc4)cc23)C1 | . | . | . | -5% | -4% | .
SMILES | SW480 rereplic | IL1B secr inh | Giardia kill | Vif-APOBEC3F blk | Vif-A3G inh | MCF10A rerep
O=C(/C=C/c1ccc(Cl)cc1Cl)Nc1cccc(S(=O)(=O)NC2=NCCCCC2)c1 | 1% | -69* | -13 | 6% | -2% | ?
O=C(NCCc1ccccc1)c1ccc2c(c1)OCCCO2 | -2% | -4 | -89* | -2% | 0% | 1%
Nc1cc(N)nc(SCc2ccccc2)n1 | 1% | 5 | -1 | 0% | 0% | -1%
CCOc1ccc(NC(=O)c2cn(C)c(=O)c3cc(OC)c(OC)cc23)cc1 | . | . | . | -4% | -4% | .
O=C(CSc1n[nH]c(-c2ccc(F)cc2)n1)NCc1ccccc1Cl | . | . | . | -8% | 2% | .
Oc1ccccc1C=NNC(=S)NC1CC2C=CC1C2 (stereo not given) | . | 118 | . | ? | -27% | .
N=c1n(CCO)c2ccccc2n1CCOc1ccc(Cl)cc1Cl | 4% | -102* | -2 | 1% | 2% | ?
COc1ccc(C(CNC(=O)c2c(C)nn(Cc3ccc(C)cc3)c2Cl)N2CCOCC2)cc1 (stereo not given) | 26% | -82* | 14 | -19% | -1% | -3%
Cn1c(-c2ccc(Cl)cc2)cnc1NCc1cc2c(cc1[N+](=O)[O-])OCO2 | -1% | -82* | -10 | -6% | -3% | 8%
COc1ccc(-c2n[nH]c(C)c2-c2cnn(-c3ccccc3)c2)c(O)c1 | ? | -5 | 5 | 1% | -10% | 21µM*
S=c1[nH]nc(Cn2nnc3ccccc32)n1-c1ccccc1 | 3% | 0 | 3 | 0% | 2% | 2%
C/C(=N\NC(=O)c1c[nH]c2ccccc12)c1ccco1 | 2.9µM* | -3 | -28 | -2% | 1% | 2.3µM*
O=C1c2ccccc2C(=O)N1c1nccs1 | -1% | -6 | ? | -10% | 0% | 1%
COC(=O)[C@H]1C[C@H](OC(=O)Nc2cccs2)[C@@]2(O)CN(S(=O)(=O)c3ccc(C)cc3)CC2[C@H]1C(=O)OC (stereo not given in full) | . | -56* | . | -24% | 6% | .
CCOC(=O)C(CC)(CC)C(=O)/C=C/c1cccc(Br)c1 | ? | -98* | -10 | 2% | -20% | 18µM*
Cc1cccc(N/N=C(\C(N)=O)C2=NC(C)(C)Cc3ccccc32)c1 | 16% | -14 | -4 | 1% | -1% | 12µM*
CCCN(CCC)CCCNC(=O)c1cc2c(=O)[nH]c3ccccc3c2s1 | ? | -73* | -17 | -12% | 1% | ?
O=[N+]([O-])c1ccc2c(c1)C=C/C2=C/c1ccccc1 | . | . | . | . | -8% | .
COCCNC(=O)CCCn1c(SCC(=O)c2ccc(F)cc2)nc2c(sc3ccccc32)c1=O | . | . | . | -5% | 5% | .
COc1cccc(C2C(C(=O)Nc3ccccc3OC)=C(C)Nc3nc(-c4ccco4)nn32)c1 (stereo not given) | . | . | . | -7% | -7% | .
CCCCc1nn2c(=O)cc(COC(=O)c3ccco3)nc2s1 | . | . | . | 2% | 0% | .
O=C(O)CC(O)CC(O)/C=C/c1c(C2CC2)nc2ccccc2c1-c1ccc(F)cc1 (stereo not given) | ? | . | . | . | . | 17%
